± gives the standard deviation of the averaged measurements.

The subject of this assay is Caenorhabditis elegans infected with Nematocida parisii. As to the kind of experiment: progeny production of N. parisii-infected C. elegans relative to uninfected control; higher = stronger inhibition of microsporidia infection (rescue of reproduction). As to conditions: 60 µM; incubation time 5 days; spore dose (spores/uL): 18000. The method, then:
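C. elegans N2 L1 larvae (100 per well, 96-well plate, K-medium with 5x E. coli OP50, 1% DMSO) were infected with Nematocida parisii spores (18,000 spores/uL) that had been pre-incubated for 1 h with each BU-CMD library compound at 60 uM. Plates were incubated 5 days at 21 C with shaking. Progeny were stained with rose bengal, scanned on a flatbed scanner and counted with WorMachine. Progeny number is expressed as % of uninfected DMSO controls on the same plate; three biological replicates per compound; hits were compounds with at least 60% progeny production.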
With `CC(=O)[C@@H]1[C@@H](C)N(Cc2ccccc2)C(=O)N[C@H]1c1cccc(C(F)(F)F)c1`, the progeny production was determined as 33.2 ± 12%.
Next, `C=C(C)C[C@@H](O)COc1cc2c(cc1C1(c3cc4c(cc3OC[C@H](O)CC(=C)C)OCO4)C(=O)Nc3cc(F)ccc31)OCO2`: 20.5 ± 11%.
To `COc1ccc(C2=CC3=C(Br)C(=O)C(C)(O)C(=O)C3=CO2)cc1` (centres undefined) belongs 80.6 ± 13%; to `COC(=O)C1=C(C)N(CCc2cc(OC)c(OC)c(OC)c2)C(=O)N[C@H]1c1ccccc1`, 38.1 ± 18%.

Source of the values: the supplement of paper PMC12340860.
